In PubChem BioAssay AID602440 (Sanford-Burnham Center for Chemical Genomics, 2012):
The whole screen tested about 360,000 compounds, of which about 2,300 (0.64%) were called active. Shown is part of a subset that was picked to be rich in actives. Unmarked numbers belong to inactive results. Rule as the data show it: active = inhibition mostly above about 40% (no sharp cut-off); inactive = mostly below about 27%.

The compounds below were run against Sentrin-specific protease 8 (Homo sapiens) (UniProt Q96LD8) (assay: blockers of SENP8 deneddylase activity – biochemical, fluorescence, Nedd8 protein substrate, uHTS, primary screen (AID 602440)). Conditions: recombinant SENP8, Nedd8 substrate fluorescence; at 20 µM; stronger effect = higher value.
Chain of Sentrin-specific protease 8 (Homo sapiens) (Q96LD8 whole entry, looked up): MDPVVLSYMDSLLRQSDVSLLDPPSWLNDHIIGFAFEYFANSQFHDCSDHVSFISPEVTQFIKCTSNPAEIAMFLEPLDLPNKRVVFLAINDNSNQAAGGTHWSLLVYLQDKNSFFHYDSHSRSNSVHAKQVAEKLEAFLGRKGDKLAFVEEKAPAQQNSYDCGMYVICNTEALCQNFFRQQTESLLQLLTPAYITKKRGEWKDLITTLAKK

Compound	inhibition
c1cc2c(cc1[C@H]1OC[C@H]3[C@@H]1CO[C@@H]3c1ccc3c(c1)OCO3)OCO2	12.2%
O=c1c2ccccc2nc(/C=C/c2ccco2)n1-c1ccccc1O	-36.8%
CC(=O)OC1C2(CC3N4C(=O)C5(CO)SSC4(CC31O)C(=O)N5C)OC(C)C(C)(C)C2=O (stereo not given)	-4.6%
O=C1N=c2ccccc2=C/C1=C\c1c(O)[nH]c(=S)[nH]c1=O	-52.5%
COc1ccc(C(=O)C2CN(C)CC2C(=O)c2ccc(OC)cc2)cc1 (stereo not given)	14.3%
CCN(CC)CCOC(=O)c1cc2cc(COC)ccc2o1	15.2%
CCCCCCCCCCCCn1ccc(=N)cc1	26.2%
O=C(O)C1CSC(c2cccnc2)N1 (stereo not given)	6.7%
COC(=O)C1=C(c2cc3ccccc3o2)C[C@@H]2CC[C@H]1N2C(=O)NC1CCCCC1	11.5%
c1cc2c(cc1C1OCC3C(c4ccc5c(c4)OCO5)OCC13)OCO2 (stereo not given)	62.3% (active)
CCOC(=O)[C@]12Cc3ccccc3[C@H]1N(C1CCCCC1)C(=O)c1cc(OC)ccc12	-7.7%
CN(C)C(=O)Oc1ccc2c(c1)O/C(=C\c1ccccc1)C2=O	-9.7%
O=C1NC(=O)N(c2ccccc2)C(=O)/C1=C/c1ccc([N+](=O)[O-])s1	64.6% (active)
C=Cn1ccnc1P(=S)(c1cc(N(CC)CC)ns1)c1nccn1C=C	1.5%
Cc1ccc(Cn2c(C)c3cnn(CC(=O)N4CCC5(CC4)OCCO5)c(=O)c3c2C)cc1	-29%
CCN(CC)c1ccc([N+](=O)[O-])c2cccnc12	36.3%
CN(c1ccccc1)c1ccc([N+](=O)[O-])c2nonc12	44.1% (active)
O=C(O)CCn1cc(C=C2C(=O)NC(=S)NC2=O)c(-c2cccc(Br)c2)n1	2.3%
C=CC12CN(C)[C@@H]3C4CO[C@H](C[C@H]41)[C@]1(C(=O)Nc4ccccc41)[C@@H]32 (stereo not given in full)	40.4% (active)
O=C1/C(=C\c2ccc3c(c2)OCO3)N2CCC1CC2	13.7%
COc1ccc(C(=O)CC2C(=O)N(C)C(=O)N(C)C2=O)cc1	42.5% (active)
O=c1[nH]c(=O)n(CCc2ccccc2)c(O)c1/C=N/N1CCOCC1	11.3%
N[C@@H](Cc1c[nH]c2ccccc12)c1nnc(SCc2c(F)cccc2Cl)o1	18%

Compound	inhibition
CCC(C)(O)C(=O)OC1C(=O)OC2CC3C(C)=CC(=O)C(O)C3(C)C3C4(O)OCC23C1C(C)C4O (stereo not given)	15.7%
COC(=O)C1=C(c2ccc(F)cc2OCc2ccccc2)C[C@@H]2CC[C@H]1N2C(=O)NCc1ccc(OC)c(OC)c1	14.1%
COC1C(O)C(C)OC(OC2CCC3(C=O)C(CCC4C3CCC3(C)C(C5=CC(=O)OC5)CCC43O)C2)C1O (stereo not given)	66.8% (active)
CCOC(=O)CNC(=O)N1Cc2cc(N3CCCCC3)ccc2-n2nncc2C1	-24.7%
CC(C(=O)Nc1ccc(Cl)cc1Cl)N1CC=C(c2ccccc2)CC1 (stereo not given)	26.7%
CC(Cc1ccccc1)NC=O (stereo not given)	50.7% (active)
CC1=C2C(=O)C3C(CC=C4CC(OC5OC(O)C(O)C(O)C5CO)CCC43C)C2CCC12OC1CC(C)CNC1C2C (stereo not given)	41.4% (active)
CNC(=O)N(C)c1nnc(C(C)(C)C)s1	17.7%
CC(C)CN1CCN(Cc2ccccc2C(F)(F)F)CC1CCO (stereo not given)	-4%
CCOP(=O)(OCC)C(NC(=O)c1ccc(OC)cc1)C(Cl)(Cl)Cl (stereo not given)	4.3%
C[C@]12CCCCC1=CC(=O)C1C2CC[C@@]2(C)C1C[C@@H](F)[C@@H]2O (stereo not given in full)	-0.8%
CC(=CCOc1ccc2ccc(=O)oc2c1)C1=CC(=O)C(C)(C)O1	-260%
CC(Cc1ccccc1)NCCC(c1ccccc1)c1ccccc1 (stereo not given)	8.1%
C[C@]12CC[C@H](O)C[C@H]1CC[C@@H]1C2CC[C@]2(C)[C@@H](C3=CC(=O)OC3)[C@@H](O)C[C@]12O (stereo not given in full)	15.3%
COc1ccccc1N=Nc1c(O)[nH]c(=S)[nH]c1=O	49% (active)
CCOC(=O)CC(SP1(=S)OCC2(CCCCO2)C(C2CCCCO2)O1)C(=O)OCC (stereo not given)	2.3%
COc1ccc2c(c1)[C@]13CCCCC1C(C2)N(C)CC3 (stereo not given in full)	2%
c1ccc(N2Cc3ccccc3-n3nncc3C2)nc1	14.6%
CNP1(NC)=Nc2nn(-c3ccccc3)c(N)c2C(c2ccccc2)=N1	21.7%
C[N+]12CN3CN(CN(C3)C1)C2	12.2%
CC(=O)Nc1ccc(C(=O)C(Cc2ccccc2)N(C)C)cc1 (stereo not given)	-0.4%
CCOCCc1c(O)[nH]c(=S)[nH]c1=O	21.8%
